Each structure is given as a SMILES string. Several values for one entry are separate records, joined by “and”; a condition that tells them apart may be missing. Equal entries are not always repeated. Records with an inconclusive call do not appear. Values without a mark were called inactive. Activity calls are given as the source filed them. The call rests on the fitted dose curve; in most records, active means well fitted inhibition curve with a large enough effect; inconclusive means small, poorly fitted or top-dose-only effect; inactive means flat fitted curve, though single readings scatter.
On the % scale 0 is the no-effect control and ±100 the full control effect; potency means the concentration at half of the fitted maximal effect.

The experiment is described as follows: P-glycoprotein substrates identified in KB-8-5-11 adenocarcinoma cell line, qHTS therapeutic library screen (AID 1346987). Further: nearly all actives have a fitted effect of over 65% in size. The following applies: KB-8-5-11 (P-gp overexpressing) viability, CellTiter-Glo, 72 h; series mostly up to 44.5 µM; activity change, negative = cytotoxicity: at the top concentration. The text has this:
The ATP-binding cassette transporters P-glycoprotein (P-gp) is known to limit brain penetration of many chemotherapy drugs. […] As such, we developed a high-throughput screen (HTS) to identify substrates of P-gp from a series of chemical libraries including the National Center for Advancing Translational Sciences Pharmaceutical Collection NPC, 2,816 compounds), testing a total of 10,804 compounds, most of which have known mechanisms of action. We used the CellTiter-Glo viability assay to test library compounds against the parental KB-3-1 human cervical adenocarcinoma cell line and the colchicine-selected sub-line KB-8-5-11 that over-expresses P-gp. KB-8-5-11 cells were also tested in the presence of a P-gp inhibitor (tariquidar) to assess reversability of transporter-mediated resistance. Of the tested compounds, a total of 90 P-gp substrates were identified including 55 newly identified P-gp substrates. Substrates were confirmed using an orthogonal killing assay against HEK-293 cells transfected with P-gp. As exemplars, we confirmed that […] (cyclin-dependent kinase inhibitor); AT9283, (Janus kinase 2/3 inhibitor); ispinesib (kinesin spindle protein inhibitor); gedatolisib (PKI-587, phosphoinositide 3-kinase/mammalian target of rampamycin inhibitor); GSK-690693 (AKT inhibitor); and KW-2478 (heat shock protein 90 inhibitor) were substrates , and direct ATPase stimulation was assessed. ABCG2 was also found to confer high levels of resistance to AT9283, GSK-690693 and gedatolisib, while ispinesib, AT7519 and KW-2478 were weaker substrates.
The HeLa derivative cell line, KB-3-1, and its colchicine-selected, P-gp-overexpressing subline, KB-8-5-11 were maintained in DMEM with 10% FCS and Pen/Strep with glutamine at 37 degree C in 5% CO2. For KB-8-5-11 cells, colchicine was added to the medium at a concentration of 100 ng/mL. HEK-293 cells transfected with empty vector (pcDNA) or vector containing human ABCB1 (MDR-19) or ABCG2 (R-5) have been described previously (Robey, Lin, Qiu, Chan & Bates, 2011) and were maintained in EMEM supplemented with 10% FCS, Pen/Strep and glutamine with 2 mg/ml G418 to select for the expression of the transporter. Cultures were confirmed to be free of mycoplasma infection using the MycoAlert Mycoplasma Detection Kit (Lonza, Walkersville, MD). For the screen, assay medium was identical to culture medium except for KB-8-5-11 where colchicine was excluded from the medium.
All cell lines were plated into 1536-well plates at 500 cells/well in 5 uL media. Compounds were then pinned in dose-response using a 1536-head pin tool (Kalypsis, San Diego, CA) and plates were incubated at 37 degree C in 5% CO2 for an additional 72 h. CellTiter-Glo reagent (Promega) was dispensed into the wells, incubated for 5 min and luminescence was read on a ViewLux instrument (Perkin-Elmer). Cytotoxic compounds were defined as those that yielded a curve class of -1.1, -1.2, -2.1, -2.2, -2.3, or -2.4, a maximum response of >50% and an AC50 of < 10 uM. Cherry-picked hits from screening analysis were tested with both the KB pair of cell lines, and the pcDNA (empty vector control) and MDR-19 (P-gp overexpressing) pair were tested, in the absence and presence of tariquidar.
Background: In qHTS, concentration-response curves come from the screen itself.
Take `O=c1[nH]c2ccc(Cl)cc2c(N[C@@H]2CN3CCC2CC3)c1-c1nc2ccccc2[nH]1`: the Potency is 1.66 µM (active).

For `O=c1cccc2n1CC1CNC[C@H]2C1`, the “activity change, negative = cytotoxicity” value is 4.82%.

With `Cc1[nH]nc2ccc(-c3cncc(OC[C@@H](N)Cc4c[nH]c5ccccc45)c3)cc12`, the Potency is 526 nM (active) and 5.17 µM (active).

On to `O=C(N[C@@H](COc1ccc2[nH]c(=O)[nH]c2c1)c1ccccc1)c1cccn(Cc2ccc(F)c(F)c2)c1=O`, for which the Potency entry is “inactive”.

In the case of `C[C@]12CC[C@@H]3[C@@H](CCC4=CC(=O)CC[C@@H]43)[C@@H]1CC[C@@H]2OC(=O)CCc1ccccc1`, the Potency was 5.8 µM (active).

Consider `C[C@]12CC[C@H]3[C@@H](CCC4=CC(=O)CC[C@@]43C)[C@H]1CC[C@H]2O`, for which the Potency is 11.8 µM (active).

For the compound `O=S(=O)(CC1CS1)c1ccc(Oc2ccccc2)cc1` (stereo not given), the “activity change, negative = cytotoxicity” value is 5.2%.

Regarding `CC=C(C)C(=O)N[C@@H](c1ccccc1)[C@@H](O)C(=O)O[C@H]1C[C@@]2(O)[C@@H](OC(=O)c3ccccc3)[C@@H]3[C@]4(OC(C)=O)CO[C@@H]4C[C@H](O)[C@@]3(C)C(=O)[C@H](OC(C)=O)C(=C1C)C2(C)C`, the Potency was 0.0332 µM (active).

For the compound `C[C@@H]1CC[C@@]2(OC1)O[C@H]1C[C@H]3[C@@H]4CC=C5C[C@@H](O[C@@H]6O[C@H](CO)[C@@H](O[C@@H]7O[C@@H](C)[C@H](O)[C@@H](O)[C@@H]7O)[C@H](O)[C@@H]6O[C@@H]6O[C@@H](C)[C@H](O)[C@@H](O)[C@@H]6O)CC[C@]5(C)[C@@H]4CC[C@]3(C)[C@@H]1[C@H]2C`, the Potency is 18.7 µM (active).

With `C/C=C(/C)C(=O)O[C@H]1C(C)=C2[C@H]([C@@H]1OC(=O)CCCCCCC)[C@@](C)(OC(C)=O)C[C@H](OC(=O)CCC)[C@@]1(O)[C@H]2OC(=O)[C@@]1(C)O`, the Potency is 2.06 µM (active).

As for `O=[N+]([O-])c1ncc[nH]1`, the “activity change, negative = cytotoxicity” value is -10.4%.

In the case of `CC(C)(C)[C@]1(O)C[C@@H]2OC(=O)C[C@@]23C(=O)O[C@@H]2OC(=O)[C@H](O)C213` (stereo not given in full), the “activity change, negative = cytotoxicity” value was 5.58%.

Turning to `C[N+](C)(C)CC(=O)O`, the Potency entry was “inactive”.

For the compound `CN(C)NC(=O)CCC(=O)O`, the “activity change, negative = cytotoxicity” value was 2.11%.

`Oc1ccc2c3c1O[C@H]1[C@@H](O)C=C[C@H]4[C@@H](C2)NCC[C@@]341`: the “activity change, negative = cytotoxicity” value was -5.18% [at 93.4 µM].

Consider `S=C(SSC(=S)N1CCCCC1)N1CCCCC1`, for which the “activity change, negative = cytotoxicity” value was -2.48%.

With `COc1cc([C@@H]2c3cc4c(cc3[C@@H](O)C3COC(=O)C32)OCO4)cc(OC)c1O` (stereo not given in full), the Potency was 0.118 µM (active).

As to `COC1=C[C@@H]2[C@@H]3Cc4ccc(OC)c(O)c4[C@]2(CCN3C)CC1=O`, the Potency entry was “inactive”.

Consider `NC1CC1c1ccccc1` (stereo not given), for which the call was inactive.

As for `CN[C@@H]1Cc2cccc3[nH]c(=O)n(c23)C1`, the compound was called inactive.

`CC[C@@]1(O)C(=O)OCc2c1cc1n(c2=O)Cc2cc3ccccc3nc2-1`: the Potency was 0.332 µM (active).

For `COc1cccc2c1[C@]13CCN(CC4CC4)[C@H](C2)[C@]1(OC)CCC(=O)C3`, the “activity change, negative = cytotoxicity” value is 2.8%.

Regarding `CCCCOC(=O)c1ccccc1C(=O)OCc1ccccc1`, the “activity change, negative = cytotoxicity” value was -9.72% [at 93.4 µM].

Take `C=C1C[C@H]2[C@H]3CCC(=O)[C@@]3(C)CC[C@@H]2[C@@]2(C)C=CC(=O)C=C12`: the “activity change, negative = cytotoxicity” value is -22%.

Take `CC(C)(O)C=CC(=O)[C@](C)(O)[C@H]1[C@H](O)C[C@]2(C)[C@@H]3CC=C4[C@@H](C=C(O)C(=O)C4(C)C)[C@]3(C)C(=O)C[C@@]12C`: the Potency is 0.118 µM (active).

Turning to `CC(C)N[C@@H]1CCn2c(=O)[nH]c3cccc(c32)[C@@H]1O`, the “activity change, negative = cytotoxicity” value is 7.07%.

For `CCOP(=O)(OCC)C(C)NC(=O)N(CCCl)N=O` (stereo not given), the compound was called inactive.

As for `Clc1ccccc1C(c1ccccc1)(c1ccccc1)n1cccn1`, the “activity change, negative = cytotoxicity” value was 6.39%.

For `CC(C)(C)NC[C@H](O)c1ccc(O)cc1Cl`, the “activity change, negative = cytotoxicity” value was 9.96%.

For `O=c1[nH]c2ccccc2n1C1CCN(Cc2ccc(-c3[nH]c4cc5ncnc5cc4nc3-c3ccccc3)cc2)CC1`, the “activity change, negative = cytotoxicity” value is 0.008%.

Turning to `O=[N+]([O-])c1cc([N+](=O)[O-])c2ccccc2c1`, the “activity change, negative = cytotoxicity” value is -27.7% [at 93.4 µM].

In the case of `ClC1=C(Cl)[C@]2(Cl)[C@@H]3[C@@H]4C[C@@H]([C@H]5O[C@@H]45)[C@@H]3[C@@]1(Cl)C2(Cl)Cl`, the “activity change, negative = cytotoxicity” value was 7.53% [at 93.4 µM].

`CC=C(C)C(=O)O[C@H]1C(C)=C2[C@@H]3OC(=O)[C@@](C)(O)[C@@]3(O)[C@@H](OC(=O)CCC)C[C@](C)(OC(C)=O)[C@@H]2[C@@H]1OC(=O)CCCCCCC`: the Potency was 1.87 µM (active).

Consider `COc1cc2cc(c1Cl)N(C)C(=O)C[C@H](OC(=O)C(C)C)[C@]1(C)O[C@H]1[C@H](C)[C@@H]1C[C@@](O)(NC(=O)O1)[C@H](OC)C=CC=C(C)C2`, for which the Potency was 0.001 µM (active).

`O=C(O)COc1nc(Cl)c(Cl)cc1Cl`: the “activity change, negative = cytotoxicity” value is -2.84% [at 93.4 µM].

As for `CC(=O)Nc1ccc(OC[C@](C)(O)C(=O)Nc2ccc([N+](=O)[O-])c(C(F)(F)F)c2)cc1`, the Potency entry was “inactive”.

With `CC(=O)[O][Hg][c]1ccccc1`, the Potency is 0.259 µM (active).

With `CO/C=C(/C(=O)OC)c1ccccc1Oc1cc(Oc2ccccc2C#N)ncn1`, the Potency was 3.16 µM (active).

On to `c1cc2ccc3cccc4ccc(c1)c2c34`, for which the “activity change, negative = cytotoxicity” value is -7.91% [at 93.4 µM].

As to `O=C(O)c1cc(Oc2ccc(C(F)(F)F)cc2Cl)ccc1[N+](=O)[O-]`, the “activity change, negative = cytotoxicity” value is -3.48%.

The values are drawn from PubChem BioAssay (NCATS).
